Article PMC11995724, “Antibiotic target discovery by integrated phenotypic and activity-based profiling of electrophilic fragments” (Cell chemical biology, 2025)
The whole screen tested about 3,200 compounds, of which about 110 (3.4%) showed an effect of 50% or more. For the sample, strong results were picked, then their nearest neighbours and some compounds at random.

The molecules below were run on T1, V. cholerae SAD30. Conditions: relative growth, OD600, LB; 25 µM; inhibitor.
T1 construct: SAD30
Design: species or system S. aureus MSSA476 (TSB) or V. cholerae SAD30 (LB); 384-well bacterial growth screen at 25 uM, OD600 relative to DMSO control

Compound | % of control remaining [%]
COc1ccc(Cl)cc1NC(=O)C(C)Cl (stereo not drawn) [6-G16, 2-chloro-N-(5-chloro-2-methoxyphenyl)propanamide] | 89.3355
C=CC(=O)NCc1cscn1 [1-I07, N-[(1,3-thiazol-4-yl)methyl]prop-2-enamide] | 90.1345
CC(Cl)C(=O)Nc1cc([N+](=O)[O-])ccc1Cl (stereo not drawn) [6-I14, 2-chloro-N-(2-chloro-5-nitrophenyl)propanamide] | 87.6671
Cc1ccc(C(=O)c2c(NC(=O)CCl)sc3c2CCCC3)cc1 [6-A12, 2-chloro-N-[3-(4-methylbenzoyl)-4,5,6,7-tetrahydro-1-benzothiophen-2-yl]acetamide] | 94.644
O=C(CCl)Nc1cccc(S(=O)(=O)N=C2CCCCCN2)c1 [4-D08, N-{3-[(azepan-2-ylidene)sulfamoyl]phenyl}-2-chloroacetamide] | 107.656
C=CC(=O)Nc1cc(NC(=O)c2ccc([N+](=O)[O-])o2)ccc1F [3-J04, N-[4-fluoro-3-(prop-2-enamido)phenyl]-5-nitrofuran-2-carboxamide] | -0.1875
COc1cccc(N2C(=O)C=CC2=O)c1 [10-K03, 1-(3-methoxyphenyl)-2,5-dihydro-1H-pyrrole-2,5-dione] | 23.8457
Cc1cc(NC(=O)CCl)n(-c2ccccc2)n1 [4-G05, 2-chloro-N-(3-methyl-1-phenyl-1H-pyrazol-5-yl)acetamide] | 102.825
N#CC(=Cc1ccc([N+](=O)[O-])cc1)C(=O)Nc1ccc(Cl)cc1 [8-O11, N-(4-chlorophenyl)-2-cyano-3-(4-nitrophenyl)prop-2-enamide] | 68.7288
C=CC(=O)N1CCCn2cccc2C12CCOCC2 [1-A22, 1-{2',3',4',5'-tetrahydrospiro[oxane-4,1'-pyrrolo[1,2-a][1,4]diazepin]-2'-yl}prop-2-en-1-one] | 107.922
Cc1cccc(-n2c(C)cc(C(=O)CCl)c2C)c1 [10-A22, 2-chloro-1-[2,5-dimethyl-1-(3-methylphenyl)-1H-pyrrol-3-yl]ethan-1-one] | 108.163
Cc1ccccc1-n1c(C)cc(C(=O)CCl)c1C [10-H20, 2-chloro-1-[2,5-dimethyl-1-(2-methylphenyl)-1H-pyrrol-3-yl]ethan-1-one] | 100.526
COc1ccccc1NC(=O)C(C)Cl (stereo not drawn) [5-L20, 2-chloro-N-(2-methoxyphenyl)propanamide] | 97.5097
C=CC(=O)N1CCCC(c2nc(N(C)C)no2)C1 (stereo not drawn) [3-A13, 1-{3-[3-(dimethylamino)-1,2,4-oxadiazol-5-yl]piperidin-1-yl}prop-2-en-1-one] | 112.204
C=CC(=O)N1CCC(C(=O)N2Cc3ccc([N+](=O)[O-])cc3C2)CC1 [2-F04, 1-[4-(5-nitro-2,3-dihydro-1H-isoindole-2-carbonyl)piperidin-1-yl]prop-2-en-1-one] | 98.2245
C[C@H](NC(=O)CCl)C(=O)N1CCCCC1 [7-L14, 2-chloro-N-[(2S)-1-oxo-1-(piperidin-1-yl)propan-2-yl]acetamide] | 80.489
CC(Cl)C(=O)NCCC1=CCCCCC1 (stereo not drawn) [5-N19, 2-chloro-N-[2-(cyclohept-1-en-1-yl)ethyl]propanamide] | 88.2631
CN(C)CCN1C(=O)C=CC1=O [10-G11, 1-[2-(dimethylamino)ethyl]-2,5-dihydro-1H-pyrrole-2,5-dione] | 99.9026
O=C(CCl)NC1CCCc2nc(-c3ccccc3)sc21 (stereo not drawn) [7-B04, 2-chloro-N-(2-phenyl-4,5,6,7-tetrahydro-1,3-benzothiazol-7-yl)acetamide] | 86.833
O=C(CCl)Cc1cc(Cl)cc(Cl)c1 [10-I15, 1-chloro-3-(3,5-dichlorophenyl)propan-2-one] | 20.7286
O=C(CCl)Cc1c(F)cccc1Cl [10-D20, 1-chloro-3-(2-chloro-6-fluorophenyl)propan-2-one] | 36.1582
O=C(CCl)c1cc(Cl)ccc1Cl [10-E16, 2-chloro-1-(2,5-dichlorophenyl)ethan-1-one] | 49.5617
CC(C)(C)c1ccc(CC(=O)CCl)cc1 [10-G19, 1-(4-tert-butylphenyl)-3-chloropropan-2-one] | 116.579
N#CC(=Cc1c(F)cccc1F)C(=O)Nc1ccccc1F [9-J12, 2-cyano-3-(2,6-difluorophenyl)-N-(2-fluorophenyl)prop-2-enamide] | 94.2896

Compound | % of control remaining [%]
O=C(CCl)NCCc1ccc(Cl)cc1Cl [6-M16, 2-chloro-N-[2-(2,4-dichlorophenyl)ethyl]acetamide] | 96.0091
CC(Cl)C(=O)NCC1CN(c2nncs2)CCO1 (stereo not drawn) [7-O03, 2-chloro-N-{[4-(1,3,4-thiadiazol-2-yl)morpholin-2-yl]methyl}propanamide] | 90.798
CCc1ccc(OC(C)C(=O)N2CCN(C(=O)C(C)Cl)CC2)cc1 (stereo not drawn) [6-H16, 1-[4-(2-chloropropanoyl)piperazin-1-yl]-2-(4-ethylphenoxy)propan-1-one] | 86.302
N#CC(=Cc1cccc2ccccc12)C(=O)NC1CC1 [9-O03, 2-cyano-N-cyclopropyl-3-(naphthalen-1-yl)prop-2-enamide] | 97.2808
NS(=O)(=O)c1cccc(N2C(=O)C=CC2=O)c1 [10-I05, 3-(2,5-dioxo-2,5-dihydro-1H-pyrrol-1-yl)benzene-1-sulfonamide] | 102.396
CC(C)Cn1c(N)c(C(=O)CCl)c(=O)[nH]c1=O [10-F08, 6-amino-5-(2-chloroacetyl)-1-(2-methylpropyl)-1,2,3,4-tetrahydropyrimidine-2,4-dione] | 101.305
Cc1ccc2sc(N(Cc3ccccc3)C(=O)CCl)nc2c1C [4-K06, N-benzyl-2-chloro-N-(4,5-dimethyl-1,3-benzothiazol-2-yl)acetamide] | 100.927
N#CC(=Cc1ccc(C#N)cc1)C(=O)Nc1cccc(Cl)c1Cl [8-J05, 2-cyano-3-(4-cyanophenyl)-N-(2,3-dichlorophenyl)prop-2-enamide] | 72.9436
CC(Cl)C(=O)NCCc1cn(C)nn1 (stereo not drawn) [7-A14, 2-chloro-N-[2-(1-methyl-1H-1,2,3-triazol-4-yl)ethyl]propanamide] | 82.7358
C=CCNC(=O)C(C#N)=Cc1cccc2ccccc12 [9-L10, 2-cyano-3-(naphthalen-1-yl)-N-(prop-2-en-1-yl)prop-2-enamide] | 88.3073
N#CC(=Cc1ccc(OC(F)F)cc1)C(=O)N1CCCC1 [8-L22, 3-[4-(difluoromethoxy)phenyl]-2-(pyrrolidine-1-carbonyl)prop-2-enenitrile] | 77.0224
O=C1C=CC(=O)N1c1ccccc1Sc1ccc(Cl)cc1 [10-A03, 1-{2-[(4-chlorophenyl)sulfanyl]phenyl}-2,5-dihydro-1H-pyrrole-2,5-dione] | 28.6772
N#Cc1ccccc1NC(=O)CCl [5-P04, 2-chloro-N-(2-cyanophenyl)acetamide] | 116.339
O=C(CCl)c1c[nH]c2ccncc12 [10-K05, 2-chloro-1-{1H-pyrrolo[3,2-c]pyridin-3-yl}ethan-1-one] | 101.305
O=C(CCl)Nc1ccc(SC(F)F)cc1 [4-B10, 2-chloro-N-{4-[(difluoromethyl)sulfanyl]phenyl}acetamide] | 104.205
O=C(CCl)c1cn(-c2cccc(C(F)(F)F)c2)nn1 [10-C09, 2-chloro-1-{1-[3-(trifluoromethyl)phenyl]-1H-1,2,3-triazol-4-yl}ethan-1-one] | 24.9367
Cc1ccc([N+](=O)[O-])cc1N1C(=O)C=CC1=O [10-O14, 1-(2-methyl-5-nitrophenyl)-2,5-dihydro-1H-pyrrole-2,5-dione] | 26.6511
CCCn1c(C)cc(C=C(C#N)C(=O)Nc2ccc3c(c2)OCO3)c1C [9-G07, N-(1,3-dioxaindan-5-yl)-2-cyano-3-(2,5-dimethyl-1-propyl-1H-pyrrol-3-yl)prop-2-enamide] | 88.5792
C=CC(=O)NC1(C(N)=O)Cc2ccccc2C1 [2-D15, 2-(prop-2-enamido)-2,3-dihydro-1H-indene-2-carboxamide] | 88.8063
O=C(Cc1cccc(F)c1)N1CCSSCC1 [10-L21, 1-(1,2,5-dithiazepan-5-yl)-2-(3-fluorophenyl)ethan-1-one] | 98.8116
O=C1C=CC(=O)N1c1cc([N+](=O)[O-])ccc1Cl [10-H15, 1-(2-chloro-5-nitrophenyl)-2,5-dihydro-1H-pyrrole-2,5-dione] | 28.2096
C#CCN1C(=O)C=CC1=O [10-F09, 1-(prop-2-yn-1-yl)-2,5-dihydro-1H-pyrrole-2,5-dione] | 15.1179
Cc1noc(C)c1CN(C)C(=O)CCl [5-G06, 2-chloro-N-[(3,5-dimethyl-1,2-oxazol-4-yl)methyl]-N-methylacetamide] | 92.4661
CSc1ccccc1NC(=O)CN(C)C(=O)CCl [4-L03, 2-chloro-N-methyl-N-({[2-(methylsulfanyl)phenyl]carbamoyl}methyl)acetamide] | 116.282
